Consider seven compounds from PubChem BioAssay (EPA / NIEHS).

Inconclusive results are not listed. Activity calls are given as the source filed them. Rule for the calls, unless noted: active = hit-call score of the fitted dose curve at least 0.9, where 1 is the maximum; inactive = score below 0.9.

The target in assay [1] is Glucocorticoid receptor (Homo sapiens) (UniProt P04150). As to the kind of experiment: ATG_GR_TRANS: Attagene TRANS-FACTORIAL HepG2 Assay for human Glucocorticoid Receptor (GR) (AID 2282978; active = hit-call score of the fitted dose curve at least 0.9, where 1 is the maximum;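 note: activators score as hits since higher reporter transcript over DMSO is fitted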). As to conditions: HepG2 Attagene TRANS GR reporter, mRNA transcription. The gist of the method: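 Multiplexed TRANS reporter system, HepG2; 24 h exposure; RNA → oligo(dT) RT → reporter-specific PCR → 6-FAM primer extension → HpaI cut → CE fluorescence. Gain-of-signal vs DMSO.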

For assay [2], the target named is Bile acid receptor (Homo sapiens) (UniProt Q96RI1). As to the kind of experiment: ATG_FXR_TRANS: Attagene TRANS-FACTORIAL HepG2 Assay for Farnesoid X Receptor (FXR) (AID 2282979; active = hit-call score of the fitted dose curve at least 0.9, where 1 is the maximum;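 note: hits raise reporter mRNA above DMSO so AC50 marks FXR activation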). The settings on record: HepG2 Attagene TRANS FXR-GAL4 reporter transcription. Summed up:
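Reporter transcripts from transfected HepG2 cells were measured 24 h after dosing, using RT-PCR with capillary electrophoresis of 6-FAM-labelled fragments. The read-out reflects activity of exogenous FXR-Gal4 chimera on GAL4-UAS units, with induction relative to DMSO.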

For assay [3], the target named is Oxysterols receptor LXR-beta (Homo sapiens) (UniProt P55055). Briefly: ATG_LXRb_TRANS: Attagene TRANS-FACTORIAL HepG2 Assay for human Liver X Receptor beta (LXRb) (AID 2282981; active = hit-call score of the fitted dose curve at least 0.9, where 1 is the maximum). The settings on record: HepG2 Attagene TRANS GAL4-LXRb reporter, mRNA. The gist of the method: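 Gain-of-signal mRNA reporter endpoint, DMSO as negative control. Transiently transfected HepG2 cells carrying the NR-Gal4 chimera and GAL4-UAS reporter units were treated 24 h; transcripts quantified by RT-PCR and capillary electrophoresis fluorescence.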

Assay [4] concerns the target Hepatocyte nuclear factor 4-alpha (Homo sapiens) (UniProt P41235). As to the kind of experiment: ATG_HNF4a_TRANS: Attagene TRANS-FACTORIAL HepG2 Assay for human Hepatocyte Nuclear Factor 4 alpha (HNF4a) (AID 2282982; active = hit-call score of the fitted dose curve at least 0.9, where 1 is the maximum). The settings on record: HepG2 HNF4a transactivation reporter, mRNA readout. The gist of the method: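 Gain-of-signal mRNA induction, relative to DMSO vehicle, was read after 24 h compound treatment of HepG2 cells bearing transfected GAL4-UAS reporters. Detection used RT-PCR, 6-FAM primer extension and capillary electrophoresis.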

A short description of assay [5]: ATG_M_06_TRANS: Attagene TRANS-FACTORIAL HepG2 Assay for M06 Transcription Factor (Internal Marker) (AID 2282983; active = hit-call score of the fitted dose curve at least 0.9, where 1 is the maximum). The settings on record: HepG2 Attagene TRANS M06 internal marker reporter. The gist of the method: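 Cells: HepG2, transient multi-reporter transfection. Exposure: 24 h. Detection: RT-PCR, 6-FAM labelling, HpaI digestion (2 h, 37 °C), capillary electrophoresis. Baseline: DMSO.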

A short description of assay [6]: ATG_M_32_TRANS: Attagene TRANS-FACTORIAL HepG2 Assay for M32 Transcription Factor (Internal Marker) (AID 2282984; active = hit-call score of the fitted dose curve at least 0.9, where 1 is the maximum;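 note: transcript level of a background control reporter unit measured by RT-PCR and capillary electrophoresis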). As to conditions: HepG2 Attagene TRANS M32 internal marker reporter. Summed up:
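Capillary electrophoresis of 6-FAM-labelled reporter fragments gives the signal; data fitted for gain over DMSO negative control. Source: HepG2 cells bearing transient multiple reporter transcription units, 24 h exposure.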

In assay [7] the target is Nuclear receptor subfamily 4 group A member 2 (Homo sapiens) (UniProt P43354). As to the kind of experiment: ATG_NURR1_TRANS: Attagene TRANS-FACTORIAL HepG2 Assay for human Nuclear Receptor Related Protein 1 (NURR1) (AID 2282985; active = hit-call score of the fitted dose curve at least 0.9, where 1 is the maximum). The settings on record: HepG2 Attagene TRANS reporter, mRNA readout. The gist of the method:
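HepG2 / transient MRTU transfection / 24 h compound exposure / RT-PCR + CE fluorescence of reporter mRNA / gain-of-signal vs DMSO.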

The target of assay [8] is Transcriptional activator Myb (Homo sapiens) (UniProt P10242). As to the kind of experiment: ATG_Myb_CIS: Attagene CIS-FACTORIAL HepG2 Assay for human Myeloblastosis (Myb) Proto-Oncogene Transcription Factor (AID 2282986). The settings on record: HepG2 Attagene CIS-FACTORIAL Myb reporter transcription; actives raise or lower the signal. Summed up: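 Endogenous transcription factor activity at a Myb-responsive cis element is reported in human liver HepG2 cells after 24 h chemical treatment. Reporter mRNA is detected by RT-PCR and capillary electrophoresis fluorescence, with DMSO as baseline.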

Assay [9] concerns the target Nuclear respiratory factor 1 (Homo sapiens) (UniProt Q16656). Briefly: ATG_NRF1_CIS: Attagene CIS-FACTORIAL HepG2 Assay for human Nuclear Respiratory Factor 1 (NRF1) Orphan Gene (AID 2282987). The settings on record: HepG2 NRF1 cis-element reporter, Attagene multiplex; actives raise or lower the signal. Summed up: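 Human hepatoma HepG2 cells carrying transfected promoter-regulated reporter units were incubated with test chemicals for 24 h. Reporter transcripts were measured by RT-PCR plus capillary electrophoresis, and endpoints derived by bidirectional fitting with DMSO as baseline.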

Assay [10] has as its target Myc proto-oncogene protein (Homo sapiens) (UniProt P01106). As to the kind of experiment: ATG_Myc_CIS: Attagene CIS-FACTORIAL HepG2 Assay for human Myelocytomatosis (Myc) Proto-Oncogene Transcription Factor (AID 2282990). The settings on record: HepG2, Attagene cis-reporter transcription factor activity; actives raise or lower the signal. Summed up: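 Fluorescence intensity of reporter-specific cDNA fragments, separated by capillary electrophoresis, gives the signal. Transfected HepG2 cells carrying cis-promoter reporter constructs are incubated with compound for 24 h; DMSO serves as baseline.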

Assay [11] is described as follows: ATG_NF_kB_CIS: Attagene CIS-FACTORIAL HepG2 Assay for human Nuclear Factor Kappa B (NF-kB) (AID 2282991). The settings on record: HepG2 Attagene cis-factorial NF-kB reporter mRNA; actives raise or lower the signal. The gist of the method: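 Multiplexed cis-reporter assay in transiently transfected HepG2. 24 h treatment; RNA isolated, RT-PCR, labelled fragments resolved by CE. DMSO baseline.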

Assay [12] can be described thus: ATG_NRF2_ARE_CIS: Attagene CIS-FACTORIAL HepG2 Assay for human Nuclear Factor Erythroid 2 Related Factor 2 (NFR2) response to Antioxidant Response Elements (ARE) (AID 2282992).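 For AC50: reporter mRNA level measured by RT-PCR and capillary electrophoresis fluorescence.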 As to conditions: HepG2 Attagene ARE/NRF2 reporter, transcription factor activity; actives raise or lower the signal. The gist of the method:
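HepG2 cells transiently transfected with multiplexed cis-regulated reporter transcription units measure endogenous transcription factor activity. Reporter mRNA at 24 h is quantified by RT-PCR, fluorescent labelling and capillary electrophoresis, with bidirectional fitting relative to DMSO.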

Assay [13] can be described thus: ATG_Oct_MLP_CIS: Attagene CIS-FACTORIAL HepG2 Assay for human Octamer-Binding Transcription Factor (Oct) (AID 2282993). The settings on record: HepG2 Attagene cis-factorial Oct reporter, mRNA; actives raise or lower the signal. Summed up:
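HepG2 cells transiently transfected with cis-promoter-driven multiplexed reporter transcription units, dosed for 24 h. Reporter mRNA quantified by RT-PCR, fluorescent labelling, HpaI digestion and capillary electrophoresis; bidirectional fits versus DMSO baseline.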

Assay [14] has as its target Cellular tumor antigen p53 (Homo sapiens) (UniProt P04637). Briefly: ATG_p53_CIS: Attagene CIS-FACTORIAL HepG2 Assay for human p53 Transcription Factor (AID 2282994). The settings on record: HepG2 p53 cis-element reporter, Attagene mRNA; actives raise or lower the signal. Summed up:
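HepG2 cells transiently transfected with multiplexed cis-regulated reporter transcription units read endogenous TF activity. After 24 h compound exposure, reporter mRNA was quantified by RT-PCR, fluorescent labelling, HpaI digestion and capillary electrophoresis; bidirectional fits versus DMSO baseline.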

A short description of assay [15]: BSK_3C_TissueFactor: BioMAP Diversity Plus: 3C Assay for Tissue Factor Biomarker Activity (AID 2282997). The settings on record: BioMAP 3C HUVEC, tissue factor biomarker readout; actives raise or lower the signal. Summed up: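 Dosing of human umbilical vein endothelial cells preceded a 24 h incubation. Tissue Factor was then read by ELISA, with increases and decreases both scored relative to DMSO controls.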

Assay [16] is described as follows: BSK_3C_uPAR: BioMAP Diversity Plus: 3C Assay for Urokinase-type plasminogen activator receptor (uPAR) Biomarker Activity (AID 2282998). The settings on record: BioMAP 3C HUVEC, uPAR biomarker ELISA; actives raise or lower the signal. Summed up: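 Human umbilical vein endothelial primary cells were exposed to test chemical for 24 h. Cell-surface uPAR was then quantified by ELISA, and responses were fitted bidirectionally against DMSO as negative control and baseline.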
For orientation: ELISA stands for enzyme-linked immunosorbent assay.

Assay [17] addresses Oxysterols receptor LXR-alpha (Homo sapiens) (UniProt Q13133). As to the kind of experiment: ATG_LXRa_TRANS: Attagene TRANS-FACTORIAL HepG2 Assay for human Liver X Receptor alpha (LXRa) (AID 2282980; active = hit-call score of the fitted dose curve at least 0.9, where 1 is the maximum). The settings on record: HepG2 Attagene TRANS reporter, LXRa transactivation. Summed up: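 Chemical-induced reporter mRNA measured by RT-PCR with fluorescent labelling and capillary electrophoresis after 24 h dosing of transiently transfected HepG2 cells expressing exogenous NR-Gal4 chimeras; increases scored against DMSO baseline.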

Assay [18] can be described thus: ATG_NFI_CIS: Attagene CIS-FACTORIAL HepG2 Assay for human Nuclear Factor I (NFI) (AID 2282989). The settings on record: HepG2 cis-regulatory reporter, NFI response element transcription; actives raise or lower the signal. The gist of the method:
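HepG2 cells transiently transfected with cis-element-driven multiplexed reporter transcription units, dosed for 24 h. Reporter mRNA quantified by RT-PCR, fluorescent labelling, HpaI digestion and capillary electrophoresis; bidirectional fit versus DMSO baseline.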

Assay [19] has as its target Estrogen-related receptor gamma (Homo sapiens) (UniProt P62508). Briefly: ATG_ERRg_TRANS: Attagene TRANS-FACTORIAL HepG2 Assay for human Estrogen-Related Receptor gamma (ERRg) (AID 2282977; active = hit-call score of the fitted dose curve at least 0.9, where 1 is the maximum;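 note: hits increase reporter signal over DMSO so potencies reflect activators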). As to conditions: HepG2 Attagene TRANS reporter, ERRg transactivation. Summed up:
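Transient HepG2 transfectants, 24 h compound exposure, GAL4-UAS reporter mRNA by RT-PCR/6-FAM labelling/capillary electrophoresis; positive direction vs DMSO.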

Sequence of Nuclear respiratory factor 1 (Homo sapiens) (Q16656 whole entry, looked up): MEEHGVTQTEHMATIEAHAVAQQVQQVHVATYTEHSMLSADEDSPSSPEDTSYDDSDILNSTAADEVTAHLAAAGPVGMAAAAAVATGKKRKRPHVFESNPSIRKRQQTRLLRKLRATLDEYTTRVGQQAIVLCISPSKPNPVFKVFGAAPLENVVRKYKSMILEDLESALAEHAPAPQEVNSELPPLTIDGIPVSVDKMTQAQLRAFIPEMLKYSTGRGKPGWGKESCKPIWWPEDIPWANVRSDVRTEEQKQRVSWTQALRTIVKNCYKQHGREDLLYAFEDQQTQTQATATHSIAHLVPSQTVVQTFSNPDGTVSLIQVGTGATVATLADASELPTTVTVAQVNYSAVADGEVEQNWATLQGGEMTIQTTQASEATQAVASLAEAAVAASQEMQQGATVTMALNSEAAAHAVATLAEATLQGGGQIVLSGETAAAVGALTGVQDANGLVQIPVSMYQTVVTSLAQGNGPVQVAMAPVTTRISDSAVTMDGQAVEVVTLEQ
Sequence of Hepatocyte nuclear factor 4-alpha (Homo sapiens) (P41235 whole entry, looked up, the tested form may be a part): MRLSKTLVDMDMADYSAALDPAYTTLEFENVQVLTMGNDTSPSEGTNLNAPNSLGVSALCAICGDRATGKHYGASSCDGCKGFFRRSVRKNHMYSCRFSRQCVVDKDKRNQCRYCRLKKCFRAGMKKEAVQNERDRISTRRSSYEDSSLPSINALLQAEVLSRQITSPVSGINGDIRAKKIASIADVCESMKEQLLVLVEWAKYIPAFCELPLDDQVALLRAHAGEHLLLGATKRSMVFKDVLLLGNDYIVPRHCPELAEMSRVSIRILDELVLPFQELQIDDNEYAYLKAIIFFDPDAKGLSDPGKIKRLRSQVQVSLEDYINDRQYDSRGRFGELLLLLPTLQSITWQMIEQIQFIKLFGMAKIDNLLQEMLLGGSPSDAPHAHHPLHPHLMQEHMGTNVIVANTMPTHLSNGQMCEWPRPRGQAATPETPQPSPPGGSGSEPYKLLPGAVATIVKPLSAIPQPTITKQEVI
Sequence of Myc proto-oncogene protein (Homo sapiens) (P01106 whole entry, looked up, the tested form may be a part): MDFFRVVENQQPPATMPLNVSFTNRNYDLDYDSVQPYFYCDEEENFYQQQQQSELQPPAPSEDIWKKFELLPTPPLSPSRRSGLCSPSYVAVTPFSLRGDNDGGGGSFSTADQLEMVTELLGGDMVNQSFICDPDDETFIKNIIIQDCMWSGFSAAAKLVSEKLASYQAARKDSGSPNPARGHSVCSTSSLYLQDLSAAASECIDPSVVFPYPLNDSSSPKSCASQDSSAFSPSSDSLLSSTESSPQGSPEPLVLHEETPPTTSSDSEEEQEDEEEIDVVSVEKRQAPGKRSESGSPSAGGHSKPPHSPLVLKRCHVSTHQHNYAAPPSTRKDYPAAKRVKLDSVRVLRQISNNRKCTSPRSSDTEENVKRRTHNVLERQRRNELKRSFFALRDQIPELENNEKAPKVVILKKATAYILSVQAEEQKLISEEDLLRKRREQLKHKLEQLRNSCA
Sequence of Oxysterols receptor LXR-alpha (Homo sapiens) (Q13133 whole entry, looked up, the tested form may be a part): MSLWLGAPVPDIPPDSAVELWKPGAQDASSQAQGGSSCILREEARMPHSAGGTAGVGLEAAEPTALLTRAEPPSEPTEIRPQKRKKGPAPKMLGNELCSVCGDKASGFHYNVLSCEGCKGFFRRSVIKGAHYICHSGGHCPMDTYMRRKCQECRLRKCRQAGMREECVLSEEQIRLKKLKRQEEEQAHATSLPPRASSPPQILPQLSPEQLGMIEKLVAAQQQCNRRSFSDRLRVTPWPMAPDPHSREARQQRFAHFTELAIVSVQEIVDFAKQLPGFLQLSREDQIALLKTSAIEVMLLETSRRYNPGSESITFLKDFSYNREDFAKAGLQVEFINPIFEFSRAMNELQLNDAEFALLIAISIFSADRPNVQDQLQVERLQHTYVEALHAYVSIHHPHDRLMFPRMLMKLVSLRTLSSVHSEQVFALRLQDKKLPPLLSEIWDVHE
Sequence of Bile acid receptor (Homo sapiens) (Q96RI1 whole entry, looked up, the tested form may be a part): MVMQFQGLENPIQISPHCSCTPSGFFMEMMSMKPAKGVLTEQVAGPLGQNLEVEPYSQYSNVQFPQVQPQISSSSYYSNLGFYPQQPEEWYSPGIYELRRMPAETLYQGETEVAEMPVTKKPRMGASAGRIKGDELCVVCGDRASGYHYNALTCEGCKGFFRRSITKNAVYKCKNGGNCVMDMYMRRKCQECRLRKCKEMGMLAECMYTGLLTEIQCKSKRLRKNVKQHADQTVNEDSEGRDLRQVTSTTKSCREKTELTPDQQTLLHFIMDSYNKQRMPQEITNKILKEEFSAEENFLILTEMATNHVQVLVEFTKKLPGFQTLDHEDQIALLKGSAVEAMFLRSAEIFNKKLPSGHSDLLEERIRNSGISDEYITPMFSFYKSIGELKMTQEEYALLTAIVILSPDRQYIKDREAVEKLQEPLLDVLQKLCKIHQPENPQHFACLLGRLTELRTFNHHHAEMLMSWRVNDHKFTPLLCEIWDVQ
Sequence of Nuclear receptor subfamily 4 group A member 2 (Homo sapiens) (P43354 whole entry, looked up): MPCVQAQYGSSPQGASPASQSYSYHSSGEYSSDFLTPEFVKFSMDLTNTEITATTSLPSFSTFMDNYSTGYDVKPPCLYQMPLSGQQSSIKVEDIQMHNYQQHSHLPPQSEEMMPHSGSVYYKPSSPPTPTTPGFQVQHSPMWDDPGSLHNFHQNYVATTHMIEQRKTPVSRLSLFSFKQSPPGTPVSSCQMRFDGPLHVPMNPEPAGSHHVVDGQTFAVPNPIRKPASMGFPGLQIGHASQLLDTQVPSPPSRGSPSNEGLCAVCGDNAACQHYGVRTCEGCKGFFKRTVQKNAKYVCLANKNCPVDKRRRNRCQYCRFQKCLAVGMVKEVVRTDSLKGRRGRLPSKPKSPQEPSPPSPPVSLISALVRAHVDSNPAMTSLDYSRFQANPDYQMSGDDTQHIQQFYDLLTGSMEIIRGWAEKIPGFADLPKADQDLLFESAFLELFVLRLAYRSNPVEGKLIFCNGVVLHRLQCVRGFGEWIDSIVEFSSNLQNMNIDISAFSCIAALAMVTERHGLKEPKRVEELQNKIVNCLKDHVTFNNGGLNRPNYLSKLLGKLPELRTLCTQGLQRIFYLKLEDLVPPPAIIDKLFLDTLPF
Sequence of Glucocorticoid receptor (Homo sapiens) (P04150 whole entry, looked up): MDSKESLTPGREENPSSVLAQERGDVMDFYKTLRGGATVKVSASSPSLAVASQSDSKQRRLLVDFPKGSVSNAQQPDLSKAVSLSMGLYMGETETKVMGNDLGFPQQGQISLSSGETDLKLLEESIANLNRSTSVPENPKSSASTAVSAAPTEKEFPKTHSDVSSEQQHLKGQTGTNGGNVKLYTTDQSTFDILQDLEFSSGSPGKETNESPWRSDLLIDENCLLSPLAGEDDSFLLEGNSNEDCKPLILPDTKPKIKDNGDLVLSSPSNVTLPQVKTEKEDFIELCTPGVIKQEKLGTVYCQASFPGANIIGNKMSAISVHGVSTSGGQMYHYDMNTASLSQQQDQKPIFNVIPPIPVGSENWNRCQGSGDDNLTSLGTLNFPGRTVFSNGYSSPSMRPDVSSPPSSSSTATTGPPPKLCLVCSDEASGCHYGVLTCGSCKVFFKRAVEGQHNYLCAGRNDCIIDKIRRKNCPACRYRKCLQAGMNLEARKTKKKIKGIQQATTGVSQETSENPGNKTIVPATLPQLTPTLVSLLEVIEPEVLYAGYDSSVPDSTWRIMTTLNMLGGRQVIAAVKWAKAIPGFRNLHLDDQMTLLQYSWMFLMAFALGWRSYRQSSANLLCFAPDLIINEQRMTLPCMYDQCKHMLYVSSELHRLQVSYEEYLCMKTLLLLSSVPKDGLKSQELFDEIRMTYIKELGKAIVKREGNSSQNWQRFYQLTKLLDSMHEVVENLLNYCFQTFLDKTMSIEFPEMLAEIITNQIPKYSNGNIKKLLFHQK
Sequence of Oxysterols receptor LXR-beta (Homo sapiens) (P55055 whole entry, looked up, the tested form may be a part): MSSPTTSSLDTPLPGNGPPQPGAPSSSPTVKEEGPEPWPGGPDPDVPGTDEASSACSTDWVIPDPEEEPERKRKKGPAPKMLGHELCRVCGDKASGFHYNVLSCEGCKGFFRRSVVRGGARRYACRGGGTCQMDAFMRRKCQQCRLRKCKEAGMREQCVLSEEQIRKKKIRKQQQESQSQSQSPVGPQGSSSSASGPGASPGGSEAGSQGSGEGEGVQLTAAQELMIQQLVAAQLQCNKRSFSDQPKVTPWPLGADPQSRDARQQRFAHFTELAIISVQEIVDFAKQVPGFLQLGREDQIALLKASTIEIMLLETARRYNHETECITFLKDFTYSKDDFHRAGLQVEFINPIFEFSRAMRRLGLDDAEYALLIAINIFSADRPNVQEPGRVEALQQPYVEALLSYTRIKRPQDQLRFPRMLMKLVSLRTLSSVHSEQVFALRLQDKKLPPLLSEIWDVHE
Sequence of Transcriptional activator Myb (Homo sapiens) (P10242 whole entry, looked up): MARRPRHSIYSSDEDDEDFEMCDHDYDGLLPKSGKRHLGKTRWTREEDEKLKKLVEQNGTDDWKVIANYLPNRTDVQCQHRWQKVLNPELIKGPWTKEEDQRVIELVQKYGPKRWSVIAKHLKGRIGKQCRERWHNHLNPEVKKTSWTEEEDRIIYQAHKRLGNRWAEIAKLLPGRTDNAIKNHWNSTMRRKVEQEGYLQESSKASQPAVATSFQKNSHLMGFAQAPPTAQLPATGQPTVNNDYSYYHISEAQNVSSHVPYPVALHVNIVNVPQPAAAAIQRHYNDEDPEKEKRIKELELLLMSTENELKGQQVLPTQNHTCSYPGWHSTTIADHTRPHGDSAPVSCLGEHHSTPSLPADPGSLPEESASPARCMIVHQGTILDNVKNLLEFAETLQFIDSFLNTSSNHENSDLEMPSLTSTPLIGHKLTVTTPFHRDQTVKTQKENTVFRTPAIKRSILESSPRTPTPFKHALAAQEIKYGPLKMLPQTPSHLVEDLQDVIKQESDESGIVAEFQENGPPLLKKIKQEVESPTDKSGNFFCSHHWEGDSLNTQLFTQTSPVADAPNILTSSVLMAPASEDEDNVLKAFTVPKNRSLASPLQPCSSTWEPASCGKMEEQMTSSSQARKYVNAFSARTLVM

Consider `CCCCC(CC)COC(=O)c1ccccc1C(=O)OCC(CC)CCCC` (stereo not given), for which the outcome in [1], in [2], in [3], in [4], in assay [5] and in assay [6] was inactive. For the same compound, the compound was called inactive in [7], in assay [8], in assay [9], in assay [10], in assay [11] and in [12]. Moreover, the compound was classed as inactive in [13], in assay [14], in [15] and in assay [16].

As to `CCOC(=O)C(Cl)Cc1cc(-n2nc(C)n(C(F)F)c2=O)c(F)cc1Cl` (stereo not given), the compound was called inactive in [1], in assay [17], in assay [3], in [5], in assay [6] and in assay [8]. For the same compound, the result in assay [9], in [18], in [10], in assay [11], in assay [12] and in assay [13] was inactive. For the same compound, the outcome in [14], in [15] and in assay [16] was inactive.

In general, AC50 refers to the concentration giving half of the maximal activity seen. For the compound `C#CCOS(=O)OC1CCCCC1Oc1ccc(C(C)(C)C)cc1` (stereo not given), the call in [19], in assay [2], in assay [17], in assay [3], in [4] and in [5] was inactive. Further, the call in [8], in assay [9], in [18], in assay [10], in [11] and in assay [14] was inactive. In assay [15], the result was inactive. For the same compound, the concentration at half-maximal activity (AC50) is 1.19 µM (active) in [12], 0.811 µM (active) in assay [13] and 7.03 µM (active) in assay [16].

As for `Cc1c(F)c(F)c(COC(=O)C2C(/C=C(\Cl)C(F)(F)F)C2(C)C)c(F)c1F` (stereo not given), the compound was classed as inactive in [1], in assay [17], in assay [3], in assay [4], in assay [6] and in assay [7]. Besides, the compound was classed as inactive in [8], in [9], in [10], in assay [11], in assay [12] and in assay [13]. Moreover, the result in assay [14], in assay [15] and in assay [16] was inactive.

Regarding `CC(C)C1(C)N=C(c2nc3ccccc3cc2C(=O)O)NC1=O` (stereo not given), the compound was called inactive in assay [19], in assay [2], in [17], in assay [3], in assay [4] and in assay [5]. Also, the result in assay [6], in assay [7], in [8], in assay [9], in [10] and in assay [11] was inactive. Further, the compound was classed as inactive in [12], in assay [13], in assay [14], in assay [15] and in assay [16].

For `CC1=C(C(=O)Nc2ccccc2)SCCO1`, the result in assay [19], in assay [2], in assay [3], in assay [5], in assay [6] and in assay [8] was inactive. The result in assay [9], in [10], in assay [13], in [14], in assay [15] and in assay [16] was inactive. Also, the AC50 in assay [12] was 16.6 µM (active).

`COc1nc(C)nc(NC(=O)NS(=O)(=O)c2ccccc2Cl)n1`: the call in assay [19], in assay [3], in assay [4], in assay [5], in assay [6] and in [8] was inactive. In addition, the outcome in assay [9], in assay [10], in [12], in assay [13], in assay [14] and in assay [15] was inactive. Moreover, in assay [16], the result was inactive.
